Test results as given in PubChem BioAssay AID1347419 (Sanford-Burnham Center for Chemical Genomics, 2020).
About 820 (0.83%) of roughly 99,000 compounds were called active.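 How the source made its calls: active means Z-score of -3 or lower, scaled per plate to the spread of control and sample wells; inactive means z-score above -3.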 The entries come from a sample that favours actives as a whole.

Biological target: Protein-tyrosine kinase 2-beta (Homo sapiens) (UniProt Q14289)
Experiment: Pyk2 FERM oligomerization blockers – Q293 cells, FERM NanoBiT luminescence, HTS, primary screen (AID 1347419);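 further: the deposit names both 25 µM and 10 µM; negative z-score means lost luminescence so less FERM oligomerization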
Design: dose or concentration left out as unconfirmed
Conditions: stronger effect = lower value

Chain of Protein-tyrosine kinase 2-beta (Homo sapiens) (Q14289 whole entry, looked up): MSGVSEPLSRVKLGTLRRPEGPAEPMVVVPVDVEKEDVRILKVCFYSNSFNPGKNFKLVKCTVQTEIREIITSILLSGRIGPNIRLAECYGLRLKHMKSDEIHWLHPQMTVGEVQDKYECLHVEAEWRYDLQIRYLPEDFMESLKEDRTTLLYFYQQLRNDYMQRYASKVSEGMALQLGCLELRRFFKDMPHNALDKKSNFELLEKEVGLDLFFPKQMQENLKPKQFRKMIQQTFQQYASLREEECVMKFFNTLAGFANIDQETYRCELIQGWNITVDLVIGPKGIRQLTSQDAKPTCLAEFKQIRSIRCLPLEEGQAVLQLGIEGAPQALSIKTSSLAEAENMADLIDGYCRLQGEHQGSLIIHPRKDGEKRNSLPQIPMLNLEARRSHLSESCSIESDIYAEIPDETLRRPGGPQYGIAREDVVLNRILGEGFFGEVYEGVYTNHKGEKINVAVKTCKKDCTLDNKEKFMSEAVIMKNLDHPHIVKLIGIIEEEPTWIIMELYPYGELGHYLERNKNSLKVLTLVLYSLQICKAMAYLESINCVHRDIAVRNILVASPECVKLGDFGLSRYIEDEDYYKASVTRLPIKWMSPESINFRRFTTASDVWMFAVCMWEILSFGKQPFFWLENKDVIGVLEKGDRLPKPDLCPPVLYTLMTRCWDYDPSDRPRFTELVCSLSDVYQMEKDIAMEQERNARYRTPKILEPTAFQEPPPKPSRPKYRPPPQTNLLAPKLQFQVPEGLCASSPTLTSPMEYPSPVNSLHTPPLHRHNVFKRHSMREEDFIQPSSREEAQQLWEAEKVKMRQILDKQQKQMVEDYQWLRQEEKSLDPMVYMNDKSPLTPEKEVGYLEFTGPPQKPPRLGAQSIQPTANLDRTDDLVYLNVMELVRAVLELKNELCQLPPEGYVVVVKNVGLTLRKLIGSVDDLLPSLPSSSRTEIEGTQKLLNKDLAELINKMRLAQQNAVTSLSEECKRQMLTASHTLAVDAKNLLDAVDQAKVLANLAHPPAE

z-score, inactive:
FC(F)(F)c1cc(-c2ccco2)nc(NCc2ccc(Cl)cc2)n1 0.02
Cc1nc(-c2ccc(NC(=O)c3cccs3)cc2)cs1 -0.41
Cc1ccc(OC(=O)c2cc3ccccc3o2)cc1 0.88
CS(=O)(=O)N(Cc1ccc(Cl)cc1)c1ccc(C(=O)NCCSCc2ccco2)cc1 0.47
CC(=O)CCC(=O)c1ccc2ccccc2c1 1.48
CCOc1ccc(NC(=O)CSc2nc3ccccc3c(=O)n2Cc2cccs2)cc1 0.79
Cc1nn(-c2ccccc2)c(C)c1/C=C/C(=O)OC(C)C(N)=O (configuration not stated) 0.82
CCCc1nc2ccccc2c(C(=O)OCC(=O)c2ccc3c(c2)NC(=O)CO3)c1CC -1.42
COc1ccc(-c2nnc(SCc3cccnc3)o2)cc1 -0.08
Cc1ccc(C(C)NC(=O)Cn2nc(C)c([N+](=O)[O-])c2C)cc1 (configuration not stated) 0.63
O=C(CNCc1ccc(F)cc1)Nc1ccccc1-c1ccccc1 -0.24
CCOC(=O)N/N=C/c1cn(Cc2ccccc2Cl)c2ccccc12 -1.11
CCOc1ccc(NC(=O)CCC(=O)N/N=C/c2ccc([N+](=O)[O-])s2)cc1 0.19
Cc1nn(CC(=O)Nc2ccc(N(C)C)cc2)c(C)c1[N+](=O)[O-] -0.87
COc1cc(C(=O)NC(=S)NCc2ccco2)cc(OC)c1OC 0.39
COc1ccccc1NC(=O)C1=C(C)Nc2nc3ccccc3n2C1c1cccs1 (configuration not stated) -0.65
CCCCN(C)c1ccc([N+](=O)[O-])cc1 -0.3
Cc1cccc(-n2c(C)cc(/C=N\NC(=O)c3cccs3)c2C)c1 -0.91
Cc1cccc(C(=O)c2cccc(C)c2)c1 0.43
O=c1c(-c2ccc3c(c2)OCCO3)c(C(F)(F)F)oc2cc(O)cc(O)c12 -1.19
CCn1c(/C=C/Nc2ccccc2)[n+](CC)c2ccc(C(=O)OCC(F)(F)F)cc21 1.39
CCc1ccc(NC(=O)c2ccc(Cn3cc([N+](=O)[O-])cn3)cc2)cc1 -0.1
Cc1ccccc1-c1nnc(SCC(=O)NCc2ccc3c(c2)OCO3)n1C 0.49
CC(C)NC(=O)C(=O)NCCCOC(C)C 0.05
CCc1ccc(C2N3CC4([N+](=O)[O-])CN2CC([N+](=O)[O-])(C3)C4(C)C)cc1 (configuration not stated) 0.28
COc1ccc(-c2csc(NC(=O)CCCc3cccs3)n2)cc1 0.83
CC1CCN(C(=S)NC2CC3CCC2C3)CC1 (configuration not stated) -0.08
COc1cccc(C(=O)Nc2cc3c(cc2Br)OCCCO3)c1 0.23
COc1ccc2[nH]c3ccc(OC)cc3c2c1 -0.72
CCNC(=S)N1CCN(c2ncccn2)CC1 0.25
COc1ccc(S(=O)(=O)Nc2ccc(S(=O)(=O)N3CCCCC3)cc2)cc1OC -1.09
COc1ccc(S(=O)(=O)N2CCCCC2)cc1Br -0.87
Cc1ccc(NC(=O)CC2C(=O)N(Cc3ccccc3)C(=S)N2NC(=O)c2cccc(F)c2)c(C)c1 (configuration not stated) -1.13
O=S(=O)(NCCc1ccncc1)c1ccccc1 0.43
COC(=O)c1ccccc1NC(=O)CSc1nnnn1C 0.19
Cc1ccc(C(=O)N2CC(=O)Nc3ccccc32)o1 -0.11
COc1ccc(-c2cn(-c3ccc(OC)cc3)c(=S)[nH]2)cc1 0.64
Cc1cccc(N2CCN(C(=O)c3cccc(S(=O)(=O)N4CCc5ccccc5C4)c3)CC2C)c1 (configuration not stated) 0.72
COc1ccc(S(=O)(=O)N(C)CC(=O)Nc2ccc3c(c2)OCCO3)cc1OC 0.96
COc1ccc(C(c2nnnn2C2CCCCC2)N2CCN(c3ccccc3F)CC2)cc1 (configuration not stated) -2.56
O=C(NC(=S)Nc1ccc(NC(=O)c2cccs2)cc1)c1ccc([N+](=O)[O-])cc1 0.61
CC(C)Nc1nnc(SCC(=O)c2c[nH]c3ccccc23)s1 0.14
CC(=C/c1ccccc1)/C=N/NC(=O)c1cc(C)oc1C -0.05
CC(CNc1ccc([N+](=O)[O-])c2cccnc12)Nc1c([N+](=O)[O-])cc(C(F)(F)F)cc1[N+](=O)[O-] (configuration not stated) -1.13
Cc1ccnc(NC(=O)c2ccoc2C)c1 0.21
CC(=O)Cc1nsc(NC(=O)c2ccc(COc3ccc(C)cc3)o2)n1 -0.45
Cc1ccccc1-n1c(SCC(=O)NCc2cccs2)nnc1-c1ccncc1 -0.72
COC(=O)c1sccc1NC(=O)c1cc(OC)c(OC)c(OC)c1 -0.79
CCN(CC)CC(=O)c1c[nH]c2ccc(OC)cc12 -0.09
Cc1ccc(C(=O)Cc2nnc(C)s2)cc1 0.12
CCCC(C)C(=O)OCC(=O)Nc1c(Br)cc(C)cc1Br (configuration not stated) 1.59
CSc1nc(N)c(C#N)c(-c2ccccc2Cl)c1C#N -2.52
Nc1nc(SCc2ccc([N+](=O)[O-])cc2)c2ncn(C3OC(CO)C(O)C3O)c2n1 (configuration not stated) 1.34
Cc1ccc(NC(=O)Cn2cccc2C2=NC(c3ccccc3)CO2)c(C)c1 (configuration not stated) -0.85
COc1ccc(/C=N/N=C/c2c[nH]c(=O)c(C#N)c2Nc2ccccc2)cc1 0.79
CCOC(=O)c1cc(-c2nnc(-c3cc(OC)c(OC)c(OC)c3)o2)c(C)nc1C 0.08
COC(=O)[C@H]1Cc2cnoc2C[C@]1(C)C(=O)O 1.39
CC(NC(=O)C(=O)NN=C1CCC(C(C)(C)C)CC1)c1ccccc1 (configuration not stated) -0.32
CC1=NN(Cc2ccccc2)C(=O)/C1=C/c1ccc(N(C)C)cc1 -1.29
COCCNC(=O)Cn1cc(C(=O)c2cccs2)c2ccccc21 -0.12
O=c1c(Cl)c(NCc2ccc(F)cc2Cl)cnn1C12CC3CC(CC(C3)C1)C2 0.24
CCN1CCCC1CNc1ncnc2c1[nH]c1ccc(F)cc12 (configuration not stated) 1.26
Cc1c(/C=N/N2C(=O)C3C4C=CC(C4)C3C2=O)c2ccccc2n1C (configuration not stated) 0.37
CCOc1ccc(/C=N/OCC(=O)NCc2cccs2)cc1 0.26
CC1=C(C(=O)Nc2cc(C)ccn2)C(c2cnn(C)c2)C2=C(CC(c3ccccc3)CC2=O)N1 (configuration not stated) 1.36
COc1ccc(OC)c(-n2cc3c(=O)n(C)c(=O)n(C)c3c2)c1 -0.75
COC(=O)c1cn(CC(=O)NCc2cccs2)c2ccccc12 -0.4
CCCCC(NS(=O)(=O)c1ccc(C)cc1)C(=O)Oc1ccc2c3c(c(=O)oc2c1)CCC3 (configuration not stated) -1.42
COc1ccc(N(CC(=O)N/N=C/c2cccs2)S(=O)(=O)c2ccc(OC)c(OC)c2)cc1 -2.54
Cc1ccc(C(=O)C(=S)N2CCOCC2)cc1 -0.25
Cc1cc(C)c(C2C3=C(Nc4c2c(C)nn4-c2ccccn2)c2ccccc2C3=O)c(C)c1 (configuration not stated) 1.27
COc1ccc(N2C(=O)CNC2=S)cc1 0.4
O=c1oc2cc(O)ccc2cc1-c1ccc(F)cc1 -0.5
C=CCn1c(SCc2cccc(F)c2)nc2cc(C(=O)N3CCC(C(N)=O)CC3)ccc2c1=O -1.07
Cc1nc(SCC(=O)c2ccccc2)c([N+](=O)[O-])[nH]1 -0.67
Cc1ccc(O)c(CCc2ccccc2)n1 0.72
COc1ccc(C(=O)NNS(=O)(=O)c2ccc(C)cc2)cc1 -0.21
CC1(C)Cc2cccc(OCC(=O)N3CCN(c4ccc([N+](=O)[O-])cc4)CC3)c2O1 -1.19

z-score, active:
COc1ccc(-c2cc(C(F)(F)F)nc(NCc3cccnc3)n2)cc1 -3.51
C=CCn1c(SCC(=O)Nc2nc3ccccc3s2)nnc1-c1ccccc1O -3.16
Cc1ccc(-c2csc(NC(=O)c3cccs3)n2)cc1 -3.32
O=C1c2ccccc2C2=Nc3ccccc3SC(c3ccccc3F)C12 (configuration not stated) -4.39
Cc1cc(SCC(=O)c2ccccc2)nc(SCC(=O)c2ccccc2)n1 -3.01
CCOC(=O)c1c(-c2ccc(C)cc2C)csc1NC(=O)CSc1nnnn1C -3.44
CCOC(=O)c1cc2cc(-c3c(C(=O)OCC)oc4cc(O)cc(O)c4c3=O)ccc2o1 -3.6
COc1ccc(-c2ccc(Nc3ccc(S(=O)(=O)N4CCCC4)cc3)nn2)cc1OC -3.54
Fc1ccc2[nH]c3c(N4CCSCC4)ncnc3c2c1 -3.08
O=C(Nc1ccc2c(c1)OCCO2)c1ccc(Cl)c(S(=O)(=O)N2CCCCC2)c1 -3.16
C=CCNC(=O)c1ccccc1NC(=O)c1ccc(Cl)c(S(=O)(=O)Nc2cccc(C)c2C)c1 -3.05
O=C(Cn1cc(C(=O)c2cccs2)c2ccccc21)NCc1cccs1 -3.3
COc1ccc(N(CC(=O)N/N=C/c2cccc3c2OCCO3)S(=O)(=O)c2ccc(NC(C)=O)cc2)cc1 -3.71
COc1ccc(-c2nn(-c3ccccc3)cc2C(=O)Nc2nccs2)cc1OC -3.32
CC1(C)C/C(=C(/C#N)C(N)=O)CCO1 -3.62
O=C(CN(c1ccc2c(c1)OCCO2)S(=O)(=O)c1ccccc1)Nc1ccc2c(c1)OCO2 -3.19
Nc1ccc(-c2nnc(-c3ccc(-c4ccccc4)cc3)o2)cc1 -3.38
COc1ccc(C(c2nnnn2Cc2cccs2)N2CCN(c3ccccc3)CC2)cc1OC (configuration not stated) -3.47
CN(C)c1ccc(/C=C2\NC(=S)N(Cc3ccccc3)C2=O)cc1 -3.38
